Lassa entry – blocks Lassa virus binding or cell entry; Lassa virus pseudotyped entry inhibition, cell-based qHTS; actives 4.1% (n = 18,000); AID 720533; Potency, µM (doses to about 49.2 µM), inactives show top-dose activity change, negative = inhibition, actives largely listed as inhibitors
MARV entry inh – inhibitors of Marburg virus binding or entry into cells; Marburg virus pseudotype entry/binding inhibition, cell-based; Potency, µM (series often up to 49.2 µM), without a hit: at the top dose activity change, negative = inhibition, hits mostly inhibitors; actives 6.5% (n = 18,000); AID 720532
An asterisk follows results filed as active; ? = inconclusive; . = no result given; ! = a repeat was not active; [ ] = dose if it differs, or a comment. In the library only some 8.6% were active in any assay of this set; here they are far more common. Calls follow the shape of the full dose curve; tested in HEK293 cells. % is scaled to controls: 0 for no effect and ±100 for the full control effect; potency is read from the fitted curve at half-maximal effect.

SMILES	Lassa entry	MARV entry inh
O=C(O)Cc1ccc(O)c(O)c1	-18.5%	8.2%
C=CC[C@@](C(C)=O)(C(=O)OC)[C@@H](NC(=O)OC(C)(C)C)c1ccccc1	11.6%[8.59 µM]	30.5%[8.59 µM]
CN1CCN(C(c2ccccc2)c2ccccc2)CC1	11.2µM*!	11.2µM*!
Cc1ccc(C(C)C)c(O)c1	-6.7%	4.1%
COc1cccc([C@H]2Oc3ccc(OC)cc3C(=NOC[C@@H](O)COCc3ccco3)[C@H]2O)c1	10.2%[8.59 µM]	?
COC(=O)C1=C(C)N(Cc2ccccc2)C(=NCc2cc(OC)c(OC)c(OC)c2)NC1CCc1ccccc1 (centres undefined)	-19.2%[8.59 µM]	?
Cc1cc2c(c(=O)n1-c1ccccc1)[C@H]1O[C@](c3ccsc3)(Cc3cc(C#N)ccc31)O2	3.9%[8.59 µM]	-12.1%[8.59 µM]
CCN1C(=NCCc2ccccn2)NC(c2cccs2)C(C(=O)OC)=C1C (centres undefined)	0.2%[8.59 µM]	?
C=C1C([C@@H](O)C[C@H](C)C2O[C@@]3(CCCCO3)CC[C@H]2C)OC2CC[C@@]3(CC[C@@H](/C=C/[C@@H](C)C4CC(C)=C[C@]5(O4)O[C@H](C[C@@](C)(O)C(=O)O)CCC5O)O3)OC2[C@@H]1O (some centres undefined)	1.12µM*	?
CC(C)C[C@H]1COc2cc(NC3CC3)ccc2S(=O)(=O)N1	-10.4%	12.7%
C=CCOC(=O)C(C(C)=O)[C@@H](NC(=O)OC)c1ccco1 (some centres undefined)	16.4%[8.59 µM]	18.8%[8.59 µM]
COc1cc2c(Nc3ccc(Br)cc3F)ncnc2cc1OCC1CCN(C)CC1	22.4µM*	7.08µM*
Cc1cnc(-n2ncc(C(=O)NCCc3cccnc3)c2C)nc1-c1ccc(F)cc1	-13.1%	?
NS(=O)(=O)c1cccc(N=Cc2c(O)[nH]c3ccccc23)c1	-12.3%	?
CN(C)c1cc(NC(=O)CNC(C)(C)C)c(O)c2c1C[C@H]1C[C@H]3[C@H](N(C)C)C(=O)C(C(N)=O)=C(O)[C@@]3(O)C(=O)C1=C2O	-11.5%	-11.1%
CC(C)C(=O)NC(=O)[C@@H]1CCCN1C(=O)C=Cc1ccccc1	25.3%[8.59 µM]	1.4%[8.59 µM]
CC1=C[C@@H](C)OC2(C1)C(=O)N(CC1CC1)c1cccc(Br)c12 (some centres undefined)	2.2%[8.59 µM]	2.7%[8.59 µM]
Cc1ncc(COP(=O)(O)O)c(CN)c1O	-8.8%	0.6%
c1ccc(C[C@@H](c2ccccc2)N2CCCCC2)cc1	-7.1%	?
O=S1(=O)c2cccc(Cl)c2OC[C@H](c2ccccc2)N1Cc1cccc(F)c1	.	-49.5%
CN1CCN(C2=Nc3cc(F)ccc3Cc3ccccc32)CC1	-9.7%	?
O=C(/C=C/c1ccc(O)cc1)c1cccs1	3.3%	30.8%
CSc1ccccc1C(=O)NCC1Cc2cc(F)cc(-c3cnccn3)c2O1 (centres undefined)	-9.9%	-5.5%
COc1cc(C(=O)N2CCCCCCC2)cc(OC)c1OC	-20.4%	-5.1%
CN1CCN(C2Cc3ccccc3Sc3ccc(Cl)cc32)CC1 (centres undefined)	?	12.6µM*
SMILES	Lassa entry	MARV entry inh
CC[C@@]1(O)CC(O)c2c(cc3c(c2O)C(=O)c2c(O)ccc(O)c2C3=O)C1C(=O)OC (some centres undefined)	6.0%	-19.8%
CC1=C[C@H](O)CC(C)(C)[C@H]1/C=C/C(C)=C/C=C/C(C)=C/C=C/C=C(C)/C=C/C=C(C)/C=C/C1=C(C)C[C@@H](O)CC1(C)C	-0.1%	18.1%
C[C@]12CC[C@H](O)CC1=CC[C@@H]1[C@@H]2CC[C@]2(C)C(=O)CC[C@@H]12	-14.0%	-21.7%
C=CCNC(=O)N1C2=NC(C(=O)OC)=C(C(=O)OC)[C@@H]3N(C)c4ccccc4[C@]23C[C@H]1CO	3.9%[8.59 µM]	-30.6%[8.59 µM]
COC(=O)C1=C(C(=O)OC)[C@@H]2N(C)c3ccccc3[C@@]23CCC(=O)N(CCCOC(C)C)C3=N1	-20.1%[8.59 µM]	-9.7%[8.59 µM]
C=C[C@]1(C)C[C@@H](OC(=O)CSC(C)(C)CNC(=O)[C@H](N)C(C)C)[C@]2(C)[C@H](C)CC[C@]3(CCC(=O)[C@H]32)[C@@H](C)[C@@H]1O	0.1%	12.6µM*
COCC1=C2c3ccccc3[C@H](C[N+](=O)[O-])C(C(=O)OC)(C(=O)OC)C[C@@H]2n2c(=O)n(-c3ccccc3)c(=O)n2C1	7.08µM*!	-14.6%
NC1(c2ccc(-c3nc4ccn5c(=O)[nH]nc5c4cc3-c3ccccc3)cc2)CCC1	?	6.31µM*
C[C@@]12C(=O)OC(=O)[C@@]1(C)[C@@H]1CC[C@@H]2O1	-13.4%	3.6%
C=CCOC(=O)N[C@@H](c1coc2ccccc2c1=O)[C@@H](C)C=CCC(=O)OC	-10.6%[8.59 µM]	-3.2%[8.59 µM]
CN(C)c1ccc(-c2nc(Nc3ccncc3)c3ccccc3n2)cc1	-32.4%	?
CC(C)=CCN1C(=O)[C@]2(O[C@H](COc3ccccc3)CC3=CCCC32)c2c(Br)cccc21 (some centres undefined)	-9.4%[8.59 µM]	-17.0%[8.59 µM]
CCN1C(=NCc2cccc(C(F)(F)F)c2)NC(c2cccc(F)c2)C(C(=O)OC)=C1C (centres undefined)	11.8%[8.59 µM]	36.0%[8.59 µM]
Cc1cc(C(C)(C)CC(C)(C)C)ccc1OCCOCC[N+](C)(C)Cc1ccccc1	?	11.2µM*
CCN1C(=O)[C@@H]2[C@H]3[C@H](O)[C@H](O)CC(=NO[C@H](C)CN4CCCc5nc(C)c(C)cc54)[C@@H]3CC[C@H]2C1=O	14.0%[8.59 µM]	2.3%[8.59 µM]
C[C@@H]1O[C@@H](OC2CC(O)C3(CO)C4C(CCC3(O)C2)C2(O)CCC(C3=CC(=O)OC3)C2(C)C[C@H]4O)[C@H](O)[C@H](O)[C@H]1O (some centres undefined)	0.178µM*	0.224µM*
C[C@H](N)[C@H](O)c1cccc(O)c1	-2.7%[17.8 µM]	1.4%[17.8 µM]
COc1ccc2cc1Oc1ccc(cc1)CC1c3cc(c(OC)cc3CCN1C)Oc1c(OC)c(OC)cc3c1C(C2)N(C)CC3 (centres undefined)	11.2µM*	1.58µM*
CCCCCCN1C[C@H](O)[C@@H](n2cc(COC(=O)c3ccccc3)nn2)C[C@H]1c1ccccc1	8.3%	?
O=S1(=O)c2cc(Cl)ccc2Oc2ccccc2CN1Cc1cccc(F)c1	-13.1%	?
COc1cc(OC)c2c(-c3cccc(-c4ccc(N(C)C)cc4)c3)cc(=O)oc2c1	?	3.55µM*
CCCCCCCCCCCCCCOc1ccc(C(=O)O)o1	0.562µM*	?
O=C(OCc1cn([C@H]2CN(C(=O)C3CCCCC3)[C@@H](c3ccc(Cl)cc3)C[C@H]2O)nn1)c1ccccc1	-15.7%	-39.6%
CC(C)CON=C1C[C@@H](O)[C@@H](O)[C@@H]2[C@H]3C(=O)N(c4ccc(F)cc4F)C(=O)[C@@H]3CC[C@H]12	-28.7%[8.59 µM]	-10.3%[8.59 µM]
CCC1CN2CCc3cc(OC)c(OC)cc3C2CC1CC1NCCc2cc(OC)c(OC)cc21 (centres undefined)	5.62µM*	5.01µM*
SMILES	Lassa entry	MARV entry inh
COC(=O)C1=C(C)N(Cc2ccccc2)C(=S)NC1c1ccccc1 (centres undefined)	0.1%[8.59 µM]	5.8%[8.59 µM]
CCC(/C=C1\Sc2ccc(OC)cc2N1CCO)=C\c1sc2ccc(OC)cc2[n+]1CCO	-19.9%	4.7%
CCCNC(=O)OC[C@H]1O[C@H](CCON=C(C)CCN2CCCCc3nc(C)c(C)cc32)C=C[C@H]1Oc1ccc(OC)cc1	-21.5%[8.59 µM]	-26.3%[8.59 µM]
COc1ccc2c(c1)[C@@]13CCCCC1[C@@H](C2)N(C)CC3 (some centres undefined)	?	8.91µM*
CN(C)c1ccc(-c2nc(N(C)Cc3ccco3)c3ccccc3n2)cc1	29.0%	?
COc1cccc2c1C(=O)c1c(O)c3c(c(O)c1C2=O)C[C@](O)(C(C)=O)C[C@H]3O[C@@H]1C[C@H](N)[C@H](O)[C@H](C)O1	1µM*	?
COc1cc(CC(=O)OCC2=C[C@H]3[C@@H]4C(C)(C)[C@]4(OC(C)=O)[C@H](OC(=O)Cc4ccccc4)[C@@H](C)[C@]3(O)[C@@H]3C=C(C)C(=O)[C@@]3(O)C2)ccc1O	12.6µM*	?
CC1(C)C(=O)C=C[C@@]2(C)C1CC(O)[C@]1(C)C2CC[C@@]2(C)C(c3ccoc3)OC(=O)C3O[C@]312 (some centres undefined)	?	12.6µM*

Source: PubChem BioAssay
